Only some compounds are listed: those with a hit (about 0.88% of all), similar ones and a draw of the others.
TRHR enhancer-1 – qHTS for Small Molecule Agonists and Allosteric Enhancers of Human TRH Receptor: Primary Screen for Enhancers; Thyrotropin-releasing hormone receptor (Homo sapiens), P34981; TRHR cells, fluo-8 calcium fluorescence, EC20 TRH enhancement; enhancement, % at 2 µM; hit rate 0.66% among 360,000; AID 493056, 2011; in the data active means enhancement above about 30%
Target sequence (P34981 whole entry, looked up): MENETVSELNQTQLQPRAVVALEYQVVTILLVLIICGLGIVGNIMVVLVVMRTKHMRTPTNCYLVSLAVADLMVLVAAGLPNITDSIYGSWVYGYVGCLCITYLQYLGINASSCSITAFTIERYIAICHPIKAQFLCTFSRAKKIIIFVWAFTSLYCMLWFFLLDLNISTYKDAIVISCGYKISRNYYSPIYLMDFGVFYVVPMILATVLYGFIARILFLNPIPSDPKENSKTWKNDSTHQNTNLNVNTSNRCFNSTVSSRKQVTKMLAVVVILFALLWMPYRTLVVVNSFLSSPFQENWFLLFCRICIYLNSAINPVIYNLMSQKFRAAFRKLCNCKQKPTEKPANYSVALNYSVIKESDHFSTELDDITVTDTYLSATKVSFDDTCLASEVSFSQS
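Enhancer read-out: after compound pinning and an initial kinetic agonist-mode read, an EC20 of TRH (10 nM final) was injected and fluo-8 calcium signal (Ex 480/Em 530) followed at 1 s/cycle for 100 cycles in TRHR-expressing cells.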
IL2 activator – qHTS of IL-2 Activators. IL-2 activation reporter assay, cell-based qHTS; stimulated with anti-CD3/CD4/CD28 beads; in transgenic mouse T cells. activation, % (series mostly up to about 46 µM). hit rate 0.065% among 360,000. AID 652025, 2013; in the data active means activation above about 50%; inconclusive means mostly about 30% to 49%
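Readout is EGFP and DsRed signal by fluorescent plate cytometry after 18 h at 37 degrees C. Transgenic mouse T cells (750/well) received compound for 60 min before bead stimulation (anti-CD3, anti-CD4, anti-CD28); memory T cells served as non-tolerant control.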
TRHR agonist-1 – qHTS for Small Molecule Agonists and Allosteric Enhancers of Human TRH Receptor: Primary Screen for Agonists; Thyrotropin-releasing hormone receptor (Homo sapiens), P34981; TRHR cells, calcium flux fluo-8, FDSS agonist mode; activation, % at 2 µM; hit rate 0.18% among 360,000; in the data active means activation above about 30%
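In this calcium-flux screen, cells bearing human TRHR are dye-loaded with fluo-8, baselined for 10 cycles, then exposed to library compounds; positive kinetic calcium responses during the agonist phase mark hits, with TRH as control.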
CBFb RUNX1 block – qHTS Assay for Compounds Blocking the Interaction Between CBF-beta and RUNX1 for the Treatment of Acute Myeloid Leukemia. Runt-related transcription factor 1 (Homo sapiens) + Core-binding factor subunit beta …. AlphaScreen CBFb-His/RUNX1-biotin binding, biochemical. Potency, µM (series often up to 59.8 µM), actives largely listed as inhibitors. 230,000 tested, under 10 active. AID 1477, 2009
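AlphaScreen binding: CBFb-His and RUNX1-biotin (30 nM each) preincubated 20 min, compound added for 15 min, then nickel and streptavidin beads for 90 min, all at room temperature. Disruption of the interaction by any mechanism counts as activity.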
Epigenetic derep – Quantitative High-Throughput Screen for Regulators of Epigenetic Control. AID 1865, 2009. hit rate 0.2% among 280,000. Potency, µM (titrated, usually from 53.9 µM), most hits filed as activators. murine LDR cells, GFP reporter derepression, 30 h; further: nearly all actives have a fitted effect of over 60% in size
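Derepression of a silenced CMV-GFP reporter in murine LDR cells is scored by enumerating GFP-positive cells with a laser-scanning microplate cytometer after 30 hours of treatment at 37 C.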
MBNL1 CUG block – qHTS Assay for Inhibitors of MBNL1-poly(CUG) RNA binding; hit rate 0.036% among 280,000; AID 2675, 2010; TR-FRET MBNL1-His/biotin-(CUG)12 binding, 665/545 ratio; Potency, µM (top dose mostly 57.5 µM), usual class: inhibitors; active means well fitted inhibition curve with a large enough effect in the signal ratio, with a control signal flat, not every such curve was filed as active; inconclusive means small, poorly fitted or top-dose-only effect, or effect the other way, or a change in a side signal; inactive means no such curve, though single readings can be large or run the other way; the % refers to the signal ratio
Target sequence (Q9NR56 whole entry, looked up): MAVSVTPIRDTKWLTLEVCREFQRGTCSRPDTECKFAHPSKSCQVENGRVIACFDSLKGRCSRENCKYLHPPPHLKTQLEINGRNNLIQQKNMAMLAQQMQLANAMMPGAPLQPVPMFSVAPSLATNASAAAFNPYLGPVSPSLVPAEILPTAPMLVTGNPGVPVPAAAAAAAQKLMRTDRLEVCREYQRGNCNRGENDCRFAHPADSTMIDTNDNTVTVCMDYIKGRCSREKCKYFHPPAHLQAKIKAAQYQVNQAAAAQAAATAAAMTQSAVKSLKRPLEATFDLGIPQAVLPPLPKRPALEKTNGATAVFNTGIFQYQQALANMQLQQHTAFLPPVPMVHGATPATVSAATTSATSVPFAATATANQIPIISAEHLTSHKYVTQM
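Compounds (final 92 nM to 58 uM) are added to His-tagged MBNL1 and biotin-(CUG)12, then terbium anti-His antibody and streptavidin-XL665 (5 nM final). After 60 min at room temperature, the 665/545 nm ratio is read.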
TRHR enhancer-2 – qHTS for Small Molecule Agonists and Allosteric Enhancers of Human TRH Receptor: Confirmation Screen for Enhancers | shares compounds with TRHR enhancer-1 | TRH receptor cell assay, enhancer confirmation qHTS | activity change, negative = inhibition, % at 46.1 µM | 970 tested, under 10 active;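 further: compound effect scored on response to added TRH at EC20 of 10 nM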
TRHR agonist-2 – qHTS for Small Molecule Agonists and Allosteric Enhancers of Human TRH Receptor: Confirmation Screen for Agonists. shares compounds with TRHR enhancer-1. TRHR-expressing cells, agonist activation read-out. Potency, µM (titrated, usually from 46.1 µM), actives largely listed as activators. hit rate 8% among 970; further: nearly all actives have a fitted effect of over 75% in size
Numbers stand for hits; i = inactive; ? = inconclusive; nt = no result given. Unless noted, the call rests on the fitted dose curve; in most records, active means well fitted curve in the direction sought with a large enough effect; inconclusive means small, poorly fitted or top-dose-only effect, or another doubt; inactive means no such curve, though single readings can be large; an effect the other way counts as inactive or inconclusive.

SMILES | TRHR enhancer-1 | IL2 activator | TRHR agonist-1 | CBFb RUNX1 block | Epigenetic derep | MBNL1 CUG block | TRHR enhancer-2 | TRHR agonist-2
CN1CCN(NC(=O)NC2CCCCC2)CC1 | 41.1 | i | i | nt | nt | i | i | i
CCN1/C(=C/c2ccc3cc(C)ccc3[n+]2CC)Sc2ccc3sccc3c21 | nt | i | nt | nt | nt | nt | nt | nt
Cc1cc2c(s1)c1cnn(Cc3ccc(F)cc3Cl)c(=O)c1n2C | i | nt | i | nt | nt | nt | nt | nt
Cc1cc(NC(=O)CN2C(=O)/C(=C/c3cccc(Br)c3)SC2=S)no1 | 47.1 | i | i | i | i | i | i | i
CS/C(=C\[N+](=O)[O-])Nc1ccc(OC(F)(F)F)cc1 | 43.0 | i | i | i | i | i | i | ?
OC(COc1ccccc1)CN1CCCCCC1 (stereo unspecified) | 42.2 | i | i | i | i | nt | ? | i
COc1ccc(N2CCN(C(c3ccccc3)c3nnc(-c4ccccc4Cl)o3)CC2)cc1 (stereo unspecified) | i | nt | i | nt | i | nt | nt | nt
CCOc1ccccc1NC(=O)Nc1nnc(N(C)Cc2ccccc2)s1 | i | nt | i | nt | i | nt | nt | nt
c1ccc2c(c1)ncn2CCCCOc1ccc2c(c1)CCC2 | 50.5 | i | i | i | i | i | i | i
O=C1C2CCCCC2C(=O)N1c1ccc(S(=O)(=O)Nc2ncccn2)cc1 (stereo unspecified) | i | i | i | nt | nt | i | nt | nt
O=C(NCc1cn(-c2ccccc2)nc1-c1ccccc1)c1ccc([N+](=O)[O-])cc1 | 43.9 | i | i | i | i | i | i | i
CCOC1=C/C(=C/c2c(N)n3nc(CC(=O)N4CCCCC4)sc3nc2=O)C=CC1=O | i | i | 61.5 | nt | nt | i | i | 16.4µM
CCOC(=O)c1nnn(-c2nonc2N)c1CSc1nnc(N)s1 | 52.1 | i | i | i | i | i | i | i
O=C(NCC(c1ccco1)N1CCc2ccccc21)c1ccccc1 (stereo unspecified) | 51.3 | i | i | nt | nt | nt | i | i
COc1ccc(OC)c(CNC(=O)c2ccc3nc(C(C)C)oc3c2)c1 | i | nt | i | nt | i | nt | nt | nt
CC(=O)Nc1ccc(S(=O)(=O)NCCC(=O)OCC(=O)N2CCN(C(=O)c3ccco3)CC2)cc1 | 46.0 | i | i | nt | nt | i | i | i
O=C(O)c1ccccc1C(=O)Nc1cccc([N+](=O)[O-])c1 | i | i | i | i | i | ? | nt | nt
COc1ccccc1N1CCN(C(=O)C2CCN(S(=O)(=O)c3cccs3)CC2)CC1 | i | nt | i | nt | i | nt | nt | nt
Clc1ccccc1-c1nnc2sc(-c3ccc(Br)o3)nn12 | i | i | i | i | i | ? | i | i
CCN1/C(=C/C(C)=C/c2sc3ccccc3[n+]2CC)Sc2ccccc21 | i | i | i | nt | i | ? | nt | nt
CCCN1CC(=O)N2C(c3cccc(OC)c3OC)c3[nH]c4ccccc4c3C[C@H]2C1=O (stereo partly specified) | i | i | i | nt | nt | i | nt | nt
COc1cccc(N=C2NC(=O)/C(=C/c3cc([N+](=O)[O-])ccc3O)S2)c1 | i | i | 55.3 | nt | nt | i | i | ?
Cc1ccc(OCc2cc(C(=O)N(C)Cc3cnn(-c4ccccc4C)c3)no2)cn1 | 43.3 | i | i | nt | nt | i | i | i
Cc1cc2c(s1)c1cnn(Cc3ccc(Br)cc3)c(=O)c1n2C | i | nt | i | nt | nt | nt | nt | nt
COc1ccc(Cn2nnnc2CN(Cc2cc3cccc(C)c3[nH]c2=O)C2CCCC2)cc1 | i | i | i | i | i | i | nt | nt
SMILES | TRHR enhancer-1 | IL2 activator | TRHR agonist-1 | CBFb RUNX1 block | Epigenetic derep | MBNL1 CUG block | TRHR enhancer-2 | TRHR agonist-2
CCOC(=O)/C(C#N)=C(C)/C=C1\Sc2ccccc2N1CC | i | i | 32.7 | i | ? | nt | i | 20.6µM
CCC(C)N1CC(=O)N2C(c3ccc(OC)cc3OC)c3[nH]c4ccccc4c3C[C@H]2C1=O (stereo partly specified) | 75.0 | i | i | nt | nt | i | i | i
Cc1ccc(NC(=O)Cn2c(=O)ccc3cc(S(=O)(=O)N4CCCC4)ccc32)cc1N(C)C | i | nt | i | nt | i | nt | nt | nt
Cn1c(C(=O)N2CCC(C(N)=O)CC2)cc2cc(Cl)ccc21 | 56.7 | i | i | nt | nt | i | i | i
COC1=C/C(=C/c2c(N)n3nc(CC(=O)N4CCCCC4)sc3nc2=O)C=CC1=O | i | i | i | nt | nt | i | nt | nt
O=C(CC1Nc2ccccc2NC1=O)Nc1cc(Cl)cc(Cl)c1 (stereo unspecified) | i | i | i | i | i | i | nt | nt
O=C(Nc1ccc(S(=O)(=O)Nc2ncccn2)cc1)C1CC(=O)N(c2ccccc2)C1 (stereo unspecified) | i | i | i | nt | nt | nt | nt | nt
COc1ccc(CCNC(=O)c2nn(-c3ccc(C)cc3)c(=O)c3c2c2ccccc2n3C)cc1OC | i | nt | i | nt | i | nt | nt | nt
O=C(O)COc1ccccc1C1Nc2ccccc2-c2nnc(SCc3ccc(Cl)cc3)nc2O1 (stereo unspecified) | i | nt | i | nt | i | nt | nt | nt
Cc1cc2c(s1)c1cnn(Cc3cc(F)c(F)c(F)c3)c(=O)c1n2C | i | nt | i | nt | nt | nt | nt | nt
Cc1[nH]nc2c1C(c1cccs1)C1=C(CC(C)(C)CC1=O)N2 (stereo unspecified) | i | i | i | i | i | i | nt | nt
CC(C)OC(=O)c1ccc(COC(=O)c2cccc(-c3nnc(-c4ccccc4)o3)c2)cc1 | i | i | i | i | i | i | nt | nt
CCC(=O)NC(c1ccc(C)s1)c1cc(Cl)c2cccnc2c1O (stereo unspecified) | i | nt | i | nt | nt | nt | nt | nt
COc1ccc(Br)cc1S(=O)(=O)N1CCN(S(=O)(=O)c2ccc3c(c2)OCCO3)CC1 | i | nt | i | nt | nt | nt | nt | nt
O=C(CN1C(=O)COc2ccc(S(=O)(=O)N3CCCCCC3)cc21)N1CCN(c2ccc(F)cc2)CC1 | i | nt | i | nt | i | nt | nt | nt
O=[N+]([O-])c1ccccc1S(=O)(=O)Nc1cccc(-c2ccc3nncn3n2)c1 | 46.5 | i | i | nt | nt | nt | i | i
COc1cccc2c(=O)c3ccoc3n(C)c12 | 42.2 | i | i | i | i | i | i | i
COc1ccccc1N1CCN(C(=O)CN2C(=O)COc3ccc(S(=O)(=O)N4CCCC4)cc32)CC1 | i | nt | i | nt | i | nt | nt | nt
COc1cccc(NC(=O)c2cc3ccccc3o/c2=N\O)c1 | 49.0 | i | i | nt | nt | ? | i | i

Bioassay records (PubChem BioAssay)
